The results in this text go back to PubChem BioAssay (NCI).

About 83,000 compounds went through this panel and 20% of them were active in at least one assay; those are over-represented in the sample as a whole.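 Compound tested at a single concentration for 48 hours in 96-well plates; a percent growth value below 10 was scored as active.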 Unmarked numbers belong to inactive results. Active and inactive are the calls of the source.

For the assay, the system named is HL-60(TB) leukemia. Kind of assay: NCI-60 one-dose screen, 48 h (100 = growth as untreated, 0 = no growth, -100 = all killed). Particulars: 10 µM unless noted.
For the compound `C=C(C)[C@@H]1CC[C@]2(C(=O)N3CCNCC3)CC[C@]3(C)[C@H](CC[C@@H]4[C@@]5(C)C/C(=C/c6ccncc6)C(=O)C(C)(C)[C@@H]5CC[C@]43C)[C@@H]12`, the growth is 99.7%.
For the compound `COc1cc(/C=C/C(=O)c2c(C)nc3ccccc3c2/C=C/c2ccc(C)cc2)cc(OC)c1OC`, the growth was 12.5%.
Take `COc1cccc(-c2nn(-c3ccccc3)cc2-c2ccnc(NCCNS(=O)(=O)c3ccc(C(F)(F)F)cc3)c2)c1`: the growth is -20.9% (active).
For `CCOC(=O)c1csc(-c2ccc(COC(=O)c3ccccc3)o2)n1`, the growth is 107%.
As for `Cc1c2c[n+](C(C)C)ccc2c(C)c2c1[nH]c1ccccc12`, the growth was 14.4%.
As to `CNC=O`, the growth is 89.6%.
Regarding `COc1ccc(-c2cc(-c3c(C)oc4cc5occc5c(OC)c4c3=O)nc(N)c2C#N)cc1OC`, the growth is 57.9%.
To `O=C(N/N=C/c1ccc(O)c(O)c1)c1sc2ccccc2c1Cl` belongs 4.17% (active); to `CCCS(=O)(=O)Nc1ccc(F)c(C(=O)c2c[nH]c3ncc(-c4ccc(Cl)cc4)cc23)c1F`, 30.7%.
As for `COc1cc(C(O)C2C(=O)OCC2C2(c3ccc4c(c3)OCO4)SCCCS2)cc(OC)c1OC` (stereo not drawn), the growth is 91.8%.
The result for `Cl.Fc1c[c-]c(-c2ccccn2)c(F)c1.[Pt].c1ccc(P(c2ccccc2)C([PH+](c2ccccc2)c2ccccc2)[PH+](c2ccccc2)c2ccccc2)cc1` reads 8.71% (active).
The result for `CCc1c(Nc2ccccc2C)nc(N)[nH]c1=O` reads 88.9%.
To `CN(C)N=Nc1nn(C(=O)Nc2ccc(Cc3ccccc3)cc2)c2ccccc12` belongs 21.4%.
